About 7,900 targets were measured; listed, in parts, are those with a hit and a random draw of the rest. About 0.6% of all pairs of compound and target were hits. A number with no mark means an inactive call.
Experiments:
Assay in all cases: log2 fold change, soluble protein after heating vs DMSO (PISA); higher = thermal stabilisation; K562 cells, 10 uM, 30 min; active = over 0.2 and 3.5 SD of the protein, either way, in both replicates (recomputed)
[1] = compound: CC[C@@H]1C(=O)N(C)c2cnc(Nc3ccc(C(=O)NC4CCN(C)CC4)cc3OC)nc2N1C1CCCC1
How it was run: (§1)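 Aliquots of K562 cells (2×10^6 cells/mL) treated with 10 μM compound for 30 min were heated for 3 min over 48°C-58°C. After pooling and extraction in PBS with 0.5% NP-40 at 4°C, soluble protein from a 21,000xg, 90 min spin was quantified by TMTpro 16plex LC-MS/MS with channel sums equalised. Thermal stability is expressed against control samples, from duplicates, as a log2 fold change.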

[2] = compound: CC[C@H](C)N1C=C(C2=C(C=C(C=C21)C3=CN=C(C=C3)N4CCNCC4)C(=O)NCC5=C(C=C(NC5=O)C)C)C
How it was run: as §1

[3] = compound: CC[C@H](C)[C@@H](C(=O)N[C@@H]([C@@H](C)O)C(=O)N[C@@H](CC(C)C)C(=O)[C@]1(CO1)C)NC(=O)[C@H]([C@@H](C)CC)N(C)C(=O)C [epoxomicin]
How it was run: as §1

[4] = compound: CCn1c(C(=O)N(C2CC2)C2CC2)cc2c3c(ncn3C)c(Nc3cc(C)n(C)n3)nc21
How it was run: as §1

[5] = compound: CN(CCOC1=CC=C(C=C1)C[C@H]2C(=O)NC(=O)S2)C3=CC=CC=N3 (racemic) [rosiglitazone]
How it was run: as §1

[6] = compound: CCn1cc(-c2ccnc3[nH]c(-c4cccc(CN(C)C)c4)cc23)c(-c2ccc(NC(=O)N(C)C)cc2)n1
How it was run: as §1

[7] = compound: CN(C)CC(=O)Nc1ccc2[nH]c(=O)c3ccccc3c2c1
How it was run: as §1

[8] = compound: CN1C2=C(C3=C1C(=O)N(N=C3)CC4=CC(=CC=C4)N)SC(=C2)S(=O)C
How it was run: as §1

[9] = compound: CN1CCC(CNc2ccc3ncc(-c4cccc(OC(F)(F)F)c4)n3n2)CC1
How it was run: as §1

[10] = compound: CC[C@@H]1C(=O)N(C)c2cnc(Nc3ccc(C(=O)N[C@H]4CC[C@H](N5CCN(CC6CC6)CC5)CC4)cc3OC)nc2N1C(C)C [volasertib]
How it was run: as §1

Sequence of UniProt Q9UIB8 (Q9UIB8 whole entry, looked up): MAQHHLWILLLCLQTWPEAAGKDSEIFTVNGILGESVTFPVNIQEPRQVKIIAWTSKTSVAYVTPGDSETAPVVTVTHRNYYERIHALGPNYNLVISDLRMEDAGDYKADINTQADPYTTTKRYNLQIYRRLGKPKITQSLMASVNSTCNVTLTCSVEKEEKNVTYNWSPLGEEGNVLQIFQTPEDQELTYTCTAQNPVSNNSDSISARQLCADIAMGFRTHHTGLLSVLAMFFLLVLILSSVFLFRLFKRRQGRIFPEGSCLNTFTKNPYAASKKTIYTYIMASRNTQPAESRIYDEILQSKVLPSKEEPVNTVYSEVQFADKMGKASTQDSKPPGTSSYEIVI
Sequence of UniProt O75503 (O75503 whole entry, looked up): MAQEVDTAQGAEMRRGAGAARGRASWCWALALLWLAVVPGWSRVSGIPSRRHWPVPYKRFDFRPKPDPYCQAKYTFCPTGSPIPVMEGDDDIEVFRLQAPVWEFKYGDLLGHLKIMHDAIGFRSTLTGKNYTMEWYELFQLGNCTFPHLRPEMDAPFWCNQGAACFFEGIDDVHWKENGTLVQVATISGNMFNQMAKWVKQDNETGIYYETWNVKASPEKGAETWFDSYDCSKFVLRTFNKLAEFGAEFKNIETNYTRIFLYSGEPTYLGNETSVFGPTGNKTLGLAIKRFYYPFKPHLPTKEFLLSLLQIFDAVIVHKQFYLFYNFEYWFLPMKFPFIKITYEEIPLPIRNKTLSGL
Sequence of UniProt Q14061 (Q14061 whole entry, looked up): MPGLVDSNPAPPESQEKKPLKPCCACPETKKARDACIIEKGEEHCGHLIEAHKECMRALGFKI
Sequence of UniProt Q6UUV9 (Q6UUV9 whole entry, looked up): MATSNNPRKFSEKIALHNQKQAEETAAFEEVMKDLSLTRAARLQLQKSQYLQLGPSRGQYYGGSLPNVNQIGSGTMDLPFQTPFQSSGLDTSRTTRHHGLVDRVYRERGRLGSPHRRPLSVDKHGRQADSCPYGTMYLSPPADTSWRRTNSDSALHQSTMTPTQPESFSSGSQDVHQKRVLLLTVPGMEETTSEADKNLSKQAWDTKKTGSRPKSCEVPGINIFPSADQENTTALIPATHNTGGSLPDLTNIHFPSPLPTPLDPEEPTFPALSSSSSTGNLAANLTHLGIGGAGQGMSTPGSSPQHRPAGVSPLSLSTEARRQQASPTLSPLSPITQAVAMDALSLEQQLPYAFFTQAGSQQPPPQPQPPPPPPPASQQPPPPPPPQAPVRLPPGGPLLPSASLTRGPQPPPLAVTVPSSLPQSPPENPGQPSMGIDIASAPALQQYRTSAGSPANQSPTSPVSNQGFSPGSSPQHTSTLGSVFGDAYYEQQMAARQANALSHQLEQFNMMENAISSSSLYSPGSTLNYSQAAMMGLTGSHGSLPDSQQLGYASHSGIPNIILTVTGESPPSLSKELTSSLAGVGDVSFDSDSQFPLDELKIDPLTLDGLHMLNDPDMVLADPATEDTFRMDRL
Sequence of UniProt P48730 (P48730 whole entry, looked up): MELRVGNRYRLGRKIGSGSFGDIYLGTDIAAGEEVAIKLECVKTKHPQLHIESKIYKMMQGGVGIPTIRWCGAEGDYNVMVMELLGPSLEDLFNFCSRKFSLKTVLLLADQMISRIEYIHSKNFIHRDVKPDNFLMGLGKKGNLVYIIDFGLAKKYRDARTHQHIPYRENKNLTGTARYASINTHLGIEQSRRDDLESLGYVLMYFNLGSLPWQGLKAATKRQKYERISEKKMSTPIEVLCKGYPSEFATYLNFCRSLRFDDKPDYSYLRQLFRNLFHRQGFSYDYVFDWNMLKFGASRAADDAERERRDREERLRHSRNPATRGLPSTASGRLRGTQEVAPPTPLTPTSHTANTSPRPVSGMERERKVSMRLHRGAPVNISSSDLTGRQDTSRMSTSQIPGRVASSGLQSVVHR
Sequence of UniProt Q02224 (Q02224 whole entry, looked up): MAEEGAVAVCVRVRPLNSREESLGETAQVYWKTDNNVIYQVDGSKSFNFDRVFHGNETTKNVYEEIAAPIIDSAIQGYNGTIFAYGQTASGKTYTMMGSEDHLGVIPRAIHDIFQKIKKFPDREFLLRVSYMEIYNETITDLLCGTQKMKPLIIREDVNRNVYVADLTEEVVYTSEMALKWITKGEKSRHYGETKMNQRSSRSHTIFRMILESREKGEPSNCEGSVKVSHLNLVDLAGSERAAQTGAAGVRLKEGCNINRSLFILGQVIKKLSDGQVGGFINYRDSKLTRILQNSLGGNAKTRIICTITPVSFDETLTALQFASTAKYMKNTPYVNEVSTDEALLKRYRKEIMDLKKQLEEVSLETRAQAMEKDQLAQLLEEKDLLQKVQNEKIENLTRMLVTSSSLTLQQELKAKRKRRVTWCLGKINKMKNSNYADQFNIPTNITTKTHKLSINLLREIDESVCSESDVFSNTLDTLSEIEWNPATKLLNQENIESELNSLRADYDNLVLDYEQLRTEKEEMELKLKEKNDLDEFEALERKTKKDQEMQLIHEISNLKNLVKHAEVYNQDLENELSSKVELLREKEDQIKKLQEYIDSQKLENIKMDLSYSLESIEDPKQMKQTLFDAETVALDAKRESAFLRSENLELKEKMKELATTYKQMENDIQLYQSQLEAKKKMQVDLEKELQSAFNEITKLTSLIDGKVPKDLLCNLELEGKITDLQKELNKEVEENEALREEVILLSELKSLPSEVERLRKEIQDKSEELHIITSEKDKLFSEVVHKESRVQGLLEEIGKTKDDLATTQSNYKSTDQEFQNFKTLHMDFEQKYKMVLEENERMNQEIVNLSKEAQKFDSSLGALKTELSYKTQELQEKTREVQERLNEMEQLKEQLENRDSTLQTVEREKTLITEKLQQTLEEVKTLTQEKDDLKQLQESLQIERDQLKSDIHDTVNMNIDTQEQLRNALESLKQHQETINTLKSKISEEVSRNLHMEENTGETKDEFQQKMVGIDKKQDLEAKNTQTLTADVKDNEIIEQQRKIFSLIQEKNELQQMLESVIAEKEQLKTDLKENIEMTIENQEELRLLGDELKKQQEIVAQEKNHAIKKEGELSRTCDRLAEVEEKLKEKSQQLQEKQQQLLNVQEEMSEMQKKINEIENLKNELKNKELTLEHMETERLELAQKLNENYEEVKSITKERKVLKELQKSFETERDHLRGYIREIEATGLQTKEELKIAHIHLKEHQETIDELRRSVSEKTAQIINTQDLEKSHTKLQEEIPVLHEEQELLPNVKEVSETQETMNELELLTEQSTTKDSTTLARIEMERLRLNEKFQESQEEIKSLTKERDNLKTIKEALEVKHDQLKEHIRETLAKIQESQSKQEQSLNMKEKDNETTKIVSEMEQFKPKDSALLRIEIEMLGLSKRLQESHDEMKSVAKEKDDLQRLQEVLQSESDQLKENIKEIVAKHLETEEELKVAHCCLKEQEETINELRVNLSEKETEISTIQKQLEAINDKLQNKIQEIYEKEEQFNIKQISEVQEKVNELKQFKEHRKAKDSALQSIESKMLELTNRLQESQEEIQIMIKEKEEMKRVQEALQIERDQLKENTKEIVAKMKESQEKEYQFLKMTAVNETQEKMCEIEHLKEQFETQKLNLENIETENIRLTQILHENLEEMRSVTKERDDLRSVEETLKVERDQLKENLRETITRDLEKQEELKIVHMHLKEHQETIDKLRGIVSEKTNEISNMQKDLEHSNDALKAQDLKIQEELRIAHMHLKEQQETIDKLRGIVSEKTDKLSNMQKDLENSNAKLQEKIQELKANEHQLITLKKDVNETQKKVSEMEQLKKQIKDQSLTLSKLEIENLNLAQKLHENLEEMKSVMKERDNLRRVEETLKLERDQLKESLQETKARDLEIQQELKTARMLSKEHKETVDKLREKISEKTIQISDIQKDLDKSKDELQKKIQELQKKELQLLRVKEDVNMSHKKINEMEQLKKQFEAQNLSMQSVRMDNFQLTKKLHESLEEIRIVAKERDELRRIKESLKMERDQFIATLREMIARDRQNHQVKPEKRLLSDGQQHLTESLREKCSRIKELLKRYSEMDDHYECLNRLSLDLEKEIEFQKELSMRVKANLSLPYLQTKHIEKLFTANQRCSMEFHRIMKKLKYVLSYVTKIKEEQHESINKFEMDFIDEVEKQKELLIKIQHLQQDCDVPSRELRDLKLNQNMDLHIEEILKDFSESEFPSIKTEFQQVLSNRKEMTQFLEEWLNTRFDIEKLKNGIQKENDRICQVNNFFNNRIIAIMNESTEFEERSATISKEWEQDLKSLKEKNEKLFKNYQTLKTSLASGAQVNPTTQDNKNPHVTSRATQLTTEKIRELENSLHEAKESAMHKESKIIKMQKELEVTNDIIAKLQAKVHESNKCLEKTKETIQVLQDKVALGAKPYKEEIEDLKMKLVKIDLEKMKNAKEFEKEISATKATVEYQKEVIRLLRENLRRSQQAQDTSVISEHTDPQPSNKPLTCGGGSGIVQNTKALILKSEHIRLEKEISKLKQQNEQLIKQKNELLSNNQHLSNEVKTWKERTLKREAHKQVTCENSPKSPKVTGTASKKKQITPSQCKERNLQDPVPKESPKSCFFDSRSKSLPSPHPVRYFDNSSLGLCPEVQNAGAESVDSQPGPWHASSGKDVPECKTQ
Sequence of UniProt O43529 (O43529 whole entry, looked up): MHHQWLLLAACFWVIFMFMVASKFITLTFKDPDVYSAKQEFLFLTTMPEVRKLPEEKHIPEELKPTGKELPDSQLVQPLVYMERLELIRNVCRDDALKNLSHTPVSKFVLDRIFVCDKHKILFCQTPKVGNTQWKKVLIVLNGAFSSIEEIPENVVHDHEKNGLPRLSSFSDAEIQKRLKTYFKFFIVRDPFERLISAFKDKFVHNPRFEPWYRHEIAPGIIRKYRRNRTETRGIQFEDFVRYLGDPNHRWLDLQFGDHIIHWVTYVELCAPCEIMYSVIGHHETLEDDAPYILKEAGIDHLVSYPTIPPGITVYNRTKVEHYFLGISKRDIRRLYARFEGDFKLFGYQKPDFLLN
Sequence of UniProt P51636 (P51636 whole entry, looked up): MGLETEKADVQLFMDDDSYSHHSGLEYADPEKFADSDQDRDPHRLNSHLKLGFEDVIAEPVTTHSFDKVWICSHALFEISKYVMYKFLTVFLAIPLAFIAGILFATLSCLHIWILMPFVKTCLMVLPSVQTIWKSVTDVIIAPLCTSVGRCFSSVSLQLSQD

Row | Target | log2 fold change [1] | log2 fold change [2] | log2 fold change [3] | log2 fold change [4] | log2 fold change [5] | log2 fold change [6] | log2 fold change [7] | log2 fold change [8] | log2 fold change [9] | log2 fold change [10]
1 | CDK2AP2 (UniProt O75956) | 0.078 | -0.04 | 0.137 | 0.074 | -0.002 |  |  |  |  | 
2 | CRYM-AS1 (UniProt A6NIL9) | -0.04 | 0.233 | -0.107 | 0.104 | -0.068 | -0.029 | 0.089 | 0.04 | -0.714 (active) | 
3 | CCDC187, A0A1W2PQX5 |  | 0.012 | 0.085 |  |  | -0.03 |  |  | -0.029 | 
4 | C22orf39 (UniProt Q6P5X5) |  | -0.042 | 0.081 | -0.08 | -0.119 |  |  | 0.043 |  | 0.134
5 | CCNL1 (UniProt Q9UK58) |  |  |  | -0.078 |  |  |  |  |  | 
6 | CLPTM1L (UniProt G5E9Z2) |  | -0.055 | 0.247 |  | 0.189 | 0.116 | 0.117 |  | 0.052 | 
7 | CS (UniProt F8VU34) | -0.093 |  |  |  | 0.221 |  |  |  |  | 
8 | CRTC1 isoform 2 (UniProt Q6UUV9) |  |  | -0.062 | -0.164 | 0.065 | 0.034 | -0.069 | -0.153 | 0.101 | 0.211
9 | CRMP1 isoform 2 (UniProt Q14194) |  | 0.2 |  | -0.303 | 0.047 | -0.198 | -0.072 | -0.25 | 0.038 | 
10 | CENPE (UniProt Q02224) |  |  |  | -0.079 | 0.03 | -0.039 | -0.061 | -0.255 | 0.192 | 0.137
11 | CLN5 (UniProt O75503) |  | -0.001 | 0.014 | 0.416 | -0.025 | -0.183 |  | 0.139 | -0.834 (active) | -1.25 (active)
12 | CD84 (UniProt Q9UIB8) |  |  | -0.009 | 0.111 |  |  |  | -0.077 |  | 
13 | CSNK1D (UniProt P48730) |  | 0 | 0.026 | -0.088 | -0.062 |  | -0.019 | 0.15 | 0.315 | -0.133
14 | CCNC (UniProt P24863) |  |  | 0.035 | 0.031 | -0.022 | -0.178 | -0.011 | 0.032 | 0.4 (active) | 
15 | C5orf30 (UniProt Q96GV9) |  |  | 0.165 |  |  |  |  |  |  | 0.001
16 | CHST10 (UniProt O43529) |  | 0.002 | -0.019 | -0.043 | 0.081 | -0.021 |  |  | -0.108 | -0.146
17 | CD68 (UniProt P34810) |  |  |  | 0.091 | 0.104 |  |  |  |  | 
18 | CAV2 (UniProt P51636) |  | -0.032 |  | -0.059 | -0.076 | -0.036 |  | 0.01 | 0.074 | -0.098
19 | CRTC3 (UniProt Q6UUV7) |  |  | 0.094 |  | 0.148 |  | -0.117 |  |  | 0.051
20 | COG2 (UniProt Q14746) | -0.173 | -0.357 | 0.008 | 0.076 |  |  |  | 0.302 |  | 
21 | CASK (UniProt O14936) |  |  |  | -0.086 |  |  |  | 0.014 |  | 
22 | COMMD3-BMI1 (UniProt R4GMX3) |  | 0.062 | 0.026 |  |  | 0.006 |  |  | -0.105 | 0.038
23 | CLINT1 (UniProt Q14677) | -0.022 | 0.021 | -0.035 |  | 0.003 |  | -0.075 | -0.218 |  | 
24 | CA1 (UniProt E5RIF9) |  |  | 0.132 |  | -0.083 |  | -0.037 | -0.056 |  | 
25 | COX17 (UniProt Q14061) |  | 0.044 | 0.504 | -0.097 |  | -0.154 | -0.051 | -0.146 | 0.055 | 
